Source: PubChem BioAssay AID1159580 (chemical genetic matrix, 2015)
Among all 5,500 compounds or so, about 2,000 (36%) were called active. About 18% were inconclusive and are not listed. Rule as the data show it: active = normalized growth mostly below about 0.91 (no sharp cut-off); inconclusive = no clear call, values can overlap the other calls; inactive = mostly above about 0.92. Some of the results follow.

Assay: chemical genetic growth profiling, strain panel (AID 1159580);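 also: tested at 20 µM; growth read once vehicle control cultures reached saturation at 30 °C; 1 = growth at the plate median or of vehicle wells; lower values mean less growth of the strain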
Details: S. cerevisiae deletion strains, growth OD

Measured: normalized growth

C#CCOC(=O)C1=CCCN(C)C1
inactive: locus YAL013W, strain DEP1, hits give low values 1.01 | locus YAL040C, strain CLN3, hits give low values 1.02 | locus YDR363W, strain ESC2, hits give low values 0.986 | locus YER002W, strain NOP16, hits give low values 1.03 | locus YGR078C, strain PAC10, hits give low values 1.01 | locus YGR229C, strain SMI1, hits give low values 1.01 | locus YMR263W, strain SAP30, hits give low values 1 | locus YMR307W, strain GAS1, hits give low values 0.959 | locus YNL153C, strain GIM3, hits give low values 1.03 | locus YNL175C, strain NOP13, hits give low values 1.01 | locus YNL197C, strain WHI3, hits give low values 0.99 | locus YNL224C, strain SQS1, hits give low values 0.998 | locus YNL322C, strain KRE1, hits give low values 1 | locus YOR083W, strain WHI5 (second series), hits give low values 1

CC(C)(N)Cc1ccccc1
inactive: locus YHR030C, strain SLT2, hits give low values 1.02 | locus YHR079C, strain IRE1, hits give low values 1.02 | locus YJL095W, strain BCK1, hits give low values 1 | locus YJR066W, strain TOR1, hits give low values 0.947 | locus YLR113W, strain HOG1, hits give low values 0.965 | locus YNL183C, strain NPR1, hits give low values 0.937 | locus YOR231W, strain MKK1, hits give low values 1.01 | locus YPL256C, strain CLN2, hits give low values 1.03
